Inconclusive results are not listed. Where a call stands in place of a potency, no number is given. The source made the active and inactive calls. The call rests on the fitted dose curve; in most records, active means well fitted cell-killing curve with a large enough effect; inconclusive means small, poorly fitted or top-dose-only effect; inactive means flat fitted curve, though single readings scatter.
Experiment: Quantitative highthroughput screen to assess conditional lethalithy of NOMO1 cells grown in RPMI1640 with dialyzed fetal bovine serum (RPMI+ds) (AID 1963877); further: nearly all actives have a fitted effect of over 30% in size
Details: NOMO1 in RPMI+dialyzed FBS viability, ATP luminescence, 48 h; series mostly up to 45.8 µM
Text: Assay Provider: Jason Cantor Ph.D.
Department of Biochemistry
University of Wisconsin-Madison, Madison, WI, USA
Chemical screening studies have identified drug sensitivities across hundreds of cancer cell lines but most putative therapeutics fail to translate. Discovery and development of drug candidates in models that more accurately reflect nutrient levels in human blood is a major challenge. Here we performed high-throughput screens in conventional versus Human Plasma-Like Medium (HPLM) to identify compounds that were "missed" when screening using the artificial culture condition. Sets of conditional anticancer compounds spanned phases of clinical development and included non-oncology drugs were assessed. […] We also traced conditional phenotypes for several chemotherapeutics to availability of HPLM-specific metabolites and confirmed others for compounds whose reported targets are encoded by nonessential genes. Our findings establish generalizable strategies for exploiting conditional lethality in HPLM to reveal therapeutic candidates and mechanisms of action in cancer cells.
Described herein are the results of each viability screens against three cell lines: NOMO1 (an acute myeloid leukemia cell line); P12-Ichikawa (a T-cell acute lymphoblastic leukemia); and SEM (a B-cell ALL). Each assay was screened using 3 different cell culture media: homemade human plasma-Like medium with 10% dialyzed fetal bovine serum (HPLM+ds); RPMI1640 with 10% untreated FBS and 5mM glucose (RPMI+s); and RPMI1640 with 10% dialyzed fetal bovine serum and 5 mM glucose (RPMI+ds).
PROTOCOL TABLE (as described by Inglese J, Shamu CE and Guy RK. 2007)
SEQUENCE No. (e.g., 1, 2, 3, etc.); […] (e.g., Cells, Incubation, Reagent, etc.); VALUE and DESCRIPTION.
1; Cells; 5 uL; white, solid bottom 1536-well Greiner assay plate.
2; Compounds; 23 nL; Kalypsis pin tool (Wako USA) equipped with a 1536-well pin head to transfer to the assay plates.
3; Incubation; 48 hours; 37C incubation.
4; Reagent; 3 uL; CellTiter Glo (Promega).
5; Incubation; 5 min, room temperature
6; Detection; Luminescence, Viewlux PerkinElmer.
NOTES (numbers refer to Sequence numbers above)
1. Briefly, 5 ul of cell reagent was dispensed using a Multidrop Combi Dispenser. The NOMO1 and SEM cells were plated at 500 cells/well and the P12-Ichikawa line at 1000 cells/well.
2. After seeding the cells, 23 nL of MIPE 4.1 library compounds (in DMSO) were added to each plate using a Kalypsys 1536 Pintool dispenser. Bortezomib at final concentration of […] and DMSO were added to each plate as positive and negative controls respectively. For each screen, MIPE 4.1 compounds were added over an eleven-point concentration range […] in 3-fold dilutions.
3. Each plate was covered with a stainless steel gasketed lid to prevent evaporation and incubated for 48 hour at 37C, 95% relative humidity, and 5% CO2.
4-5. Three microliter CellTilter-GloTM luminescent substrate mix (Promega) reagent was added to the assay plate and incubated at room temperature for 5 min.
6. The luminescence signal was measured using a ViewLux (PerkinElmer) multiplate reader with a 2 second exposure time per plate. Data for each compound were normalized as percent viability such that measurements for DMSO and the empty well controls in each plate were defined as 100% and 0%, respectively.
Potency means the concentration at half of the fitted maximal effect.

SMILES	Potency
COc1ccc(CC2NCCc3cc(OC)c(OC)cc32)cc1OC (stereo not given)	inactive
CN1CCN(c2ccc([N+](=O)[O-])c3no[n+]([O-])c23)CC1	inactive
C#CC1(O)CCC2C3CCC4=CC(=O)CCC4(C)C3CCC21C (stereo not given)	inactive
C[C@@H]1CC[C@@]2(OC1)O[C@H]1C[C@H]3[C@@H]4CC=C5C[C@@H](O[C@@H]6O[C@H](CO)[C@@H](O[C@@H]7O[C@@H](C)[C@H](O)[C@@H](O)[C@@H]7O)[C@H](O)[C@@H]6O[C@@H]6O[C@@H](C)[C@H](O)[C@@H](O)[C@@H]6O)CC[C@]5(C)[C@@H]4CC[C@]3(C)[C@@H]1[C@H]2C	23500 nM (active)
O=C1C=CC[C@@H]2[C@H]3CCCN4CCC[C@@H](CN12)[C@@H]34	inactive
O=c1[nH]c2ccccc2n1CCCN1CCC(n2c(=O)[nH]c3cc(Cl)ccc32)CC1	inactive
CC(C)(O)C=CC(=O)[C@](C)(O)[C@H]1[C@H](O)C[C@]2(C)[C@@H]3CC=C4[C@@H](C=C(O)C(=O)C4(C)C)[C@]3(C)C(=O)C[C@@]12C	166 nM (active)
CCC1(c2ccc(N)cc2)CCC(=O)NC1=O (stereo not given)	inactive
COc1ccc(C(=O)c2c(C)n(CCN3CCOCC3)c3ccccc23)cc1	inactive
CC(C)(C)c1cc(C=C(C#N)C#N)cc(Br)c1O	inactive
C[C@]12CC[C@H]3[C@@H](CCC4=CC(=O)CC[C@@]43C)[C@H]1CC[C@H]2OC(=O)CCC1CCCC1	inactive
CC(=O)N(C)c1cccc(-c2ccnc3c(C(=O)c4cccs4)cnn23)c1	inactive
Cc1[nH]nc2ccc(-c3cncc(OC[C@@H](N)Cc4c[nH]c5ccccc45)c3)cc12	743 nM (active)
CC1=C(O)C(=O)C=C2C1=CC=C1[C@@]2(C)CC[C@@]2(C)[C@@H]3C[C@](C)(C(=O)O)CC[C@]3(C)CC[C@]12C	2640 nM (active)
CNC(=O)c1ccc(N2C(=S)N(c3ccc(C#N)c(C(F)(F)F)c3)C(=O)C23CCC3)cc1F	inactive
C=CCON=C(C[C@H]1O[C@@H]2O[C@]3(C)CC[C@@H]4[C@H](C)CC[C@@H]([C@H]1C)[C@@]24OO3)[C@H]1O[C@@H]2O[C@]3(C)CC[C@H]4[C@H](C)CC[C@@H]([C@@H]1C)[C@@]24OO3	743 nM (active)
C[C@H]([C@H](O)CCC(C)(C)O)[C@H]1CC[C@@]2(O)C3=CC(=O)[C@@H]4C[C@@H](O)[C@@H](O)C[C@]4(C)[C@@H]3CC[C@]12C	inactive
COc1cc(OC)c(OC)cc1C=O	inactive
CC(O)=C(C#N)C(=O)Nc1cc(Br)ccc1Br	inactive
CC(C)c1cccc(C(C)C)c1O	inactive

SMILES	Potency
CCOc1ccccc1-n1c(C(C)N2CCN(C(=O)COc3ccc(Cl)cc3)CC2)nc2ccccc2c1=O (stereo not given)	2630 nM (active)
C[C@]12Cc3cn[nH]c3C[C@@H]1CC[C@@H]1[C@H]2CC[C@@]2(C)[C@H]1CC[C@]2(C)O	inactive
CC(C)C[C@H](CN)CC(=O)O	inactive
C[C@](O)(CS(=O)(=O)c1ccc(F)cc1)C(=O)Nc1ccc(C#N)c(C(F)(F)F)c1	inactive
O=C(O)C(=O)c1cn(Cc2ccccc2)c2ccc(-c3ccc(OC(F)(F)F)cc3)cc12	inactive
CCN1C[C@]2(OC(=O)c3ccccc3NC(C)=O)CC[C@H](OC)[C@@]34[C@H]5CC6[C@@H](OC)C[C@](O)(C(C[C@@H]23)[C@@H]14)[C@@]5(O)[C@@H]6OC	inactive
CC=C(C)C(=O)O[C@H]1C(C)=C2[C@@H]3OC(=O)[C@@](C)(O)[C@@]3(O)[C@@H](OC(=O)CCC)C[C@](C)(OC(C)=O)[C@@H]2[C@@H]1OC(=O)CCCCCCC	66.2 nM (active)
CCc1c(C(=O)C(N)=O)c2c(OCC(=O)O)cccc2n1Cc1ccccc1	inactive
COc1cc2cc(c1Cl)N(C)C(=O)C[C@H](OC(=O)C(C)C)[C@]1(C)O[C@H]1[C@H](C)[C@@H]1C[C@@](O)(NC(=O)O1)[C@H](OC)C=CC=C(C)C2	inactive
C=C[C@@H]1CN2CCC1C[C@@H]2[C@@H](O)c1ccnc2ccccc12 (stereo not given in full)	inactive
Cc1c(N)nc([C@H](CC(N)=O)NC[C@@H](N)C(N)=O)nc1C(=O)N[C@H](C(=O)N[C@@H](C)[C@H](O)[C@@H](C)C(=O)N[C@@H](C(=O)NCCc1nc(-c2nc(C(=O)NCCC[S+](C)C)cs2)cs1)[C@@H](C)O)C(O[C@H]1O[C@H](CO)[C@H](O)[C@@H](O)[C@@H]1O[C@H]1O[C@H](CO)[C@@H](O)[C@H](OC(N)=O)[C@H]1O)c1cnc[nH]1 (stereo not given in full)	2640 nM (active)
CC(=O)O[C@@]12CO[C@H]1C[C@H](O)[C@@]1(C)C(=O)[C@H](O)C3=C(C)[C@@H](O)C[C@@](O)([C@@H](OC(=O)c4ccccc4)[C@@H]21)C3(C)C	13200 nM (active)
C[C@H]1CCCC=CC2C[C@H](O)C[C@@H]2[C@H](O)C=CC(=O)O1 (stereo not given in full)	1.2 nM (active)
CC1=C2C[C@@H]3[C@@H](CC=C4C[C@@H](O)CC[C@@]43C)[C@@H]2CC[C@]12O[C@H]1C[C@H](C)CN[C@H]1[C@H]2C	inactive
O=C(Oc1ccc([N+](=O)[O-])cc1)N1CCN(Cc2cccc(Oc3ccccc3)c2)CC1	inactive
CC(C)(C)[C@]1(O)C[C@@H]2OC(=O)C[C@@]23C(=O)O[C@@H]2OC(=O)[C@H](O)C213 (stereo not given in full)	inactive
Cc1cc(SCc2sc(-c3ccc(C(F)(F)F)c(F)c3)nc2C)ccc1OCC(=O)O	inactive
CC(C)N(CCNC(=O)CN1CCCC1=O)C(C)C	inactive
COC[C@H]1OC(=O)c2coc3c2[C@@]1(C)C1=C(C3=O)[C@@H]2CC[C@H](O)[C@@]2(C)C[C@@H]1OC(C)=O	inactive
CN(C)[C@@H]1C(=O)C(C(N)=O)=C(O)[C@@]2(O)C(=O)C3=C(O)c4c(O)cccc4[C@@](C)(O)[C@H]3C[C@@H]12	inactive

Reference: PubChem BioAssay (NCATS)
